ATXN2 expr inh – inhibitors of ATXN2 expression; Potency, µM (top dose mostly 57 µM), inactives show at the highest dose activity change, negative = inhibition, usual class: inhibitors; HEK-293 ATXN2-luciferase reporter, luminescence, 24 h; AID 1745845; hit rate 0.72% among 360,000; also: potency is read from the fitted curve at half-maximal effect; % is scaled to controls: 0 for no effect and ±100 for the full control effect; nearly all actives have a fitted effect of over 55% in size
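ATXN2-luciferase reporter cells (luciferase flanked by upstream and downstream ATXN2 gene portions) were treated 24 h at 37 °C with compounds at up to 57 uM. SteadyGlo luminescence gave expression; GF-AFC fluorescence gave viability.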
SW480 rerep – induces DNA re-replication in SW480 colon adenocarcinoma cells. SW480 DNA re-replication, Hoechst DNA content imaging, 48 h. Potency, µM (doses to about 46.1 µM), without a hit: at the top dose re-replication activation, usual class: activators. hit rate 1.8% among 340,000. AID 624297; also: potency is read from the fitted curve at half-maximal effect; % of control where 0% means no effect; nearly all actives have a fitted effect of over 55% in size
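DNA re-replication was detected as more nuclei of elevated Hoechst intensity after 48 hr exposure to compound (23 nL pinned per well of 250 cells).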
MCF10A rereplic – inducers of DNA re-replication in MCF 10A breast cells; MCF 10A DNA re-replication, Hoechst nuclear intensity, 48 h; Potency, µM (top dose mostly 46.1 µM), without a hit: at the highest dose activity, positive = re-replication, actives largely listed as activators; hit rate 2.9% among 350,000; AID 624296; also: potency is read from the fitted curve at half-maximal effect; % of control where 0% means no effect; nearly all actives have a fitted effect of over 50% in size
PINK1 modulator – changes PINK1 expression; PINK1 immunofluorescence, high-content cytometry, 24 h; Potency, µM (highest dose often 76.6 µM), for inactives: at the top dose activation (PINK1 increase), hits mostly activators; hit rate 0.2% among 410,000; active = well fitted activation curve with a large enough effect; inconclusive = small, poorly fitted or top-dose-only effect; cell line not stated here; also: potency is read from the fitted curve at half-maximal effect; % of control where 0% means no effect; nearly all actives have a fitted effect of over 65% in size
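PINK1 protein level read as immunofluorescence by microplate cytometer in a fixed, stained stable cell line after 24 h exposure to five compound concentrations, with CCCP as control.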
IL1B secr inh – blocks inflammasome-driven IL-1 beta release. THP-1 LPS/ATP IL-1B secretion, AlphaLISA, 16 h; active compounds read low. activity change, % at 57.5 µM. hit rate 4.7% among 360,000. AID 743279; in the data active = activity change below about -50%; inconclusive = mostly about -30% to -49%; also: % is scaled to controls: 0 for no effect and ±100 for the full control effect
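Secreted IL-1B measured by AlphaLISA bead assay after 16 h compound exposure of THP-1 cells; compounds (final up to 57.5 uM) added 1 h before LPS (250 ng/mL) and ATP (1.25 mM) stimulation; lower signal means less secretion.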
S2 tox – reduces viability in counter-screen for ATXN expression inhibitors. S2 cells (HEK-293 line with an ATXN2-luciferase reporter) viability, CellTiter-Fluor protease fluorescence, 24 h. Potency, µM (titrated, usually from 56.7 µM), hits mostly cytotoxic. hit rate 0.49% among 400,000; also: potency is read from the fitted curve at half-maximal effect; nearly all actives have a fitted effect of over 40% in size
Active calls of the source: *; i = inactive; ? = inconclusive; / = no result given; [ ] = dose if it differs, or a comment. An excerpt weighted towards active compounds, which were near 7.1% of everything screened. Unless noted, calls follow the shape of the dose curve; as a rule, active = well fitted curve in the direction sought with a large enough effect; inconclusive = small, poorly fitted or top-dose-only effect, or another doubt; inactive = no such curve, though single readings can be large; an effect the other way counts as inactive or inconclusive.

SMILES	ATXN2 expr inh	SW480 rerep	MCF10A rereplic	PINK1 modulator	IL1B secr inh	S2 tox
CSc1ncc(Cl)c(C(=O)N(Cc2ccc(C)cc2)C2CCS(=O)(=O)C2)n1 (centres undefined)	6%	/	/	0%	/	i
FC(F)Sc1ccc(NC(=S)NC(c2ccccc2)c2ccccc2)cc1	/	?	3.7µM*	?	-68*	?
CC(C)(C)CC(C)(C)NC(=O)Nc1cccc([N+](=O)[O-])c1	/	8%	?	14µM*	-21	?
CN1/C(=C\C(=O)c2cncc(Br)c2)C(C)(C)c2ccccc21	-12%	?	16µM*	2%	-51*	i
CCc1[nH]nc2c1C(c1ccsc1)C(C#N)=C(N)O2 (centres undefined)	-11%	-6%	7%	2%	?	i
O=C(Nc1nc2c(Br)cc(Br)cc2c(=O)s1)C1CCC1	/	-4%	5.2µM*	2%	-21	i
COc1ccc(CCN2C(=O)CSC2=Nc2ccc(C(C)C)cc2)cc1OC	-47%	9.2µM*	16µM*	5%	/	i
Cc1ccc(NC(=O)C(=Cc2ccc(C(=O)O)cc2)C(=O)Nc2ccc(C)cc2C)c(C)c1	/	18µM*	2.6µM*	-1%	-100*	?
COc1ccc(OCc2cc(/C=N\NC(=O)c3ccccc3)ccc2OC)cc1	3%	15µM*	8.2µM*	1%	42	i
Cc1nnc(SCC(=O)Nc2ccc(N(C)C)cc2)[nH]c1=O	6%	/	/	1%	/	i
COc1nc(OC)nc(N2CCCCCC2)n1	1%	-2%	21µM*	0%[38.3 µM]	26	i
CCn1c(=O)cc(SCC(=O)NCc2ccccc2OC)c2ccccc21	7%	/	/	7%	/	?
COc1ccc(CCNC(=O)c2ccc3c(c2)CCN3S(=O)(=O)c2ccc(C)cc2)cc1	-6%	/	/	-1%	/	i
COc1ccc(/C=C2\Sc3ccc(C(=O)NC4CC4)cc3N(C)C2=O)cc1OC	/	8%	?	4%	-8	?
Nc1nc(NCCCN2CCOCC2)nc(Nc2ccccc2F)c1[N+](=O)[O-]	?	-4%	3%	2%	-57*	i
N#Cc1c(C(F)(F)F)cc(-c2cccs2)nc1SC(C(=O)O)c1ccccc1 (centres undefined)	16%	-14%	21µM*	-1%	67	i
CC[C@@H](C)[C@@H](C(=O)Nc1ccc(C)cc1)N1Cc2ccccc2C1=O	0%	/	/	5%	/	?
CSc1nc(SCCN(C)C)c2c3c(sc2n1)COC(C)(C)C3	-15%	-42%	9%	3%	-61*	i
O=C1NC[C@H](Cc2ccc(O)cc2)N(C[C@@H]2CCCN2C[C@H](Cc2ccccc2)N2C[C@H](Cc3ccc(O)cc3)N(CCc3ccccc3)C(=O)C2=O)C1=O	0%	/	/	0%	?	i
O=[N+]([O-])c1cccc(/C=N/N2CCN(Cc3ccccc3)CC2)c1	38%	-19%	4%	-2%	-25	i
Cc1ccc(NC(=O)CCCSc2ccccc2)cc1S(=O)(=O)N1CCOCC1	-7%	-2%	9%	2%	-52*	i
Cc1ccc(Cl)cc1NC(=O)NCc1cccnc1	-9%	18µM*	0%	0%	36	i
CCOc1ccccc1C(=O)N/N=C/c1coc2ccc(Cl)cc2c1=O	9%	15µM*	15µM*	2%	69	i
CN(Cc1ccc(Cl)cc1)C(=O)CCl	?	?	?	-1%	-103*	/
Cc1ccc(Cl)cc1NC(=O)c1sc2nc(C)c(C)c(C)c2c1N	0%	/	/	3%	/	i
SMILES	ATXN2 expr inh	SW480 rerep	MCF10A rereplic	PINK1 modulator	IL1B secr inh	S2 tox
O=C(N/N=C\c1c(O)ccc2ccccc12)c1ccc(S(=O)(=O)N2CCCCC2)cc1	0.53µM*	?	0%	-2%	99	/
CCCOc1ccccc1-c1nc(SCC(=O)c2ccccc2)n[nH]1	-1%	/	/	0%	/	i
COc1ccc(C(=O)Nc2cccc(OC(=O)c3ccco3)c2)cc1	3%	15%	1%	2%	-4	i
COC(=O)c1cc2occc2n1CC(=O)Nc1ccc(OC)c(OC)c1	-12%	3%	-18%	/	0	i
Cc1cc(C)nc(Nc2ccc(N3CCOCC3)cc2)n1	43%	-5%	-9%	0%	-4	i
Cc1ccc(-c2c(CN3CCN(c4cc(Cl)ccc4C)CC3)csc2C)cc1	/	/	/	0%	/	/
CCCN(CCC)CCCNC(=O)c1cc2cc3ccc(OC)cc3nc2o1	-18%	27%	1%	0%	-78*	i
CCN(CC)CCCC(C)NC(=O)c1ccc(C(F)(F)F)cc1 (centres undefined)	/	6%	14%	-1%	-50*	i
CN(C)c1ccc(C=Cc2cnccn2)cc1	-34%	?	18µM*	0%	-12	/
CC(C)N1C(=O)C(Cc2nc3ccccc3c(=O)n2-c2ccccc2)c2ccccc21 (centres undefined)	-11%	12%	4%	-3%[38.3 µM]	-1	i
CCCCN(CC)CCNC(=O)c1cc2c(=O)n(C)c3ccccc3c2s1	-32%	?	?	0%	-86*	i
COc1cc(CNCc2cc3ccc(F)cc3nc2N2CCOCC2)cc(OC)c1OC	/	/	/	-1%	/	i
Cc1ccc(-n2[nH]c(C)c(/C=N/NC(=O)c3ccc(O)cc3O)c2=O)cc1	?	8.2µM*	2%	-3%	220	i
CC(=O)NC(CS)C(=O)O (centres undefined)	6%	/	/	/	/	/
S=C(NCc1ccccc1)NCc1ccc(Cl)cc1	-29%	2%	4%	19%	41	i
CC(=O)N1CCC[C@H]1C(=O)NCC1Cc2cc(-c3cnccn3)cc(Cl)c2O1 (some centres undefined)	/	/	/	3%	/	i
